High-throughput results (PubChem)
TRAIL sens C8 – caspase-8 TRAIL sensitization; NB7+C8 cells + TRAIL, ATPlite viability luminescence; hit rate 1% among 360,000; inhibition (viability loss, TRAIL sensitization), % at 10 µM;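 active = compounds causing at least 50% loss of cell viability in the single-dose screen, relative to plate controls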
TROY signal inh – blocks TROY-dependent signaling in reporter cells; Q293 LMP1-TROYcd NF-kB luciferase reporter, 4 h; inhibition, % at 10 µM; hit rate 0.98% among 360,000; AID 1347056;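 active = compounds whose plate-normalised and pattern-corrected inhibition of the luciferase reporter signal at the single screening dose is 50% or more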
Platelet DG rel – platelet dense granule release activity; human platelet-rich plasma, SFLLRN dense granule ATP release, luminescence; inhibition, %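 (compounds screened at 7.5 µM in platelet-rich plasma)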; hit rate 0.22% among 300,000;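 active = mean replicate score, as percent of positive control, at or above 50; inconclusive = mean below 50 but at least one replicate at or above 50; inactive = mean and every replicate below 50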
HSP90 refold inh – inhibitors of HSP90 luciferase refolding in rabbit reticulocyte lysate | inhibition, % at 5.6 µM | hit rate 0.91% among 290,000 | AID 1789 | luciferase refolding luminescence, 3 h;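 active = inhibition above the screen-wide mean plus 3 SD, computed separately per campaign, cut at about 16% in these data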;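 note: inhibitors lower the luminescence because luciferase stays unfolded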
PPC-1+TRAIL kill – compounds killing PPC-1 cancer cells with TRAIL present (potentiator screen, no TRAIL-free arm); PPC-1 cells + TRAIL, ATPLite viability luminescence; cell killing (% activity), % at 4 µM or 5 µM; hit rate 0.41% among 220,000; AID 1443;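 active = cell killing above 50% in the first pass at 4 µM, then a duplicate retest at 5 µM averaging 50% or more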
TWEAK Fn14 block – TWEAK-Fn14 signaling inhibition | inhibition, % at 10 µM | AID 1159606 | TWEAK-stimulated Fn14 reporter cells, luciferase luminescence, 8 h | hit rate 2% among 360,000; in the data active = inhibition above about 50%
Numbers stand for hits; - = inactive; ? = inconclusive; . = no result shown; ! = not confirmed by another sample. In the library only some 3.5% were active in any assay of this set; here they are far more common.

SMILES	TRAIL sens C8	TROY signal inh	Platelet DG rel	HSP90 refold inh	PPC-1+TRAIL kill	TWEAK Fn14 block
Cc1cc(C(=O)CCl)c(C)n1CCc1ccccc1	.	.	-	-	-	.
Cc1cccc(NC(=O)C2CCN(S(=O)(=O)c3c(C)c(C)cc(C)c3C)CC2)n1	-	-	-	.	.	-
CC(C)Oc1ccccc1/C=N/NC(=O)C1CC1	-	-	-	.	.	-
Cc1ccc(S(=O)(=O)N(C)CC(=O)N(C)Cc2cccs2)cc1	-	-	.	.	.	-
O=C(c1ccc(O)c(Br)c1)c1cc(Br)ccc1O	-	50	.	.	.	-
Cc1cc(O)c(C(C)C)cc1C1(c2cc(C(C)C)c(O)cc2C)OC(=O)c2ccccc21	-	85	-	-	-	97
CC(C)(C)c1nnc(NC(=S)Nc2ccccc2)s1	-	-	-	-	-	-
O=C(Nc1cc(Cl)ccc1Oc1ccccc1)c1cnccn1	-	.	-	-	-	88
COc1ccc(/C=C/C(=O)NNC(=O)c2cc(C)oc2C)cc1	-	-	-	.	.	-
CCCCN(C(=O)c1cnccn1)c1c(N)n(CCC)c(=O)[nH]c1=O	-	-	.	.	.	-
CC(=O)c1ccc(N2CCC(c3cc(-c4ccc(Cl)cc4)n[nH]3)CC2)c([N+](=O)[O-])c1	-	-	-	-	-	62
CCc1nn(CCCC(=O)NCc2cc(Br)ccc2OC)c(=O)c2cc3occc3n12	-	-	-	-	.	-
O=c1nccc(N/N=C/c2ccccc2O)[nH]1	64	-	63	16	.	-
COc1ccc(-c2cn3c(n2)CCC3)cc1	-	-	-	-	-	-
CCN(CC(=O)NC1CCS(=O)(=O)C1)C(=O)c1cc(OC)c(OC)c(OC)c1 (stereo not drawn)	-	-	.	.	.	-
COc1ccc(-c2cc(C#N)nc(Oc3ccc(Cl)cc3)n2)cc1	-	-	-	-	-	-
CC1=C(C(=O)N2CCCCCC2)CC(CC(=O)NCCCN(C)C)C(=O)N1Cc1ccc(C(C)(C)C)cc1 (stereo not drawn)	-	-	.	.	.	-
Nc1ccn([C@@H]2O[C@H](CNCc3ccc(N4CCNCC4)cc3)[C@@H](O)[C@H]2O)c(=O)n1	-	-	.	.	.	-
CC(=O)/C(C(=N)N1CCN(c2cccc(Cl)c2)CC1)=C(\C)O	-	57	-	-	-	75
CCC(=O)OCOc1ccc(/C=C2/CCC(CN(C)C)C2=O)cc1 (stereo not drawn)	72	-	.	.	.	-
Cc1cccc(-c2nnc(-c3ccc4ccccc4c3)o2)c1	-	-	.	.	.	55
Cc1cccc(NC(=S)NNc2cccc(Cl)c2)c1	-	-	-	-	.	-
O=C(CSc1nc2ccc(Cl)cc2[nH]1)NC1CCCc2ccccc21 (stereo not drawn)	-	51.6	-	-	-	63.5
Cc1ccc(-c2cc3nc4c(c(=O)n3[nH]2)CCCC4)cc1	60	-	-	-	.	62
COCCn1c(C)cc(C(=O)CSc2ccc(NC(C)=O)cc2)c1C	-	-	-	-	-	-
SMILES	TRAIL sens C8	TROY signal inh	Platelet DG rel	HSP90 refold inh	PPC-1+TRAIL kill	TWEAK Fn14 block
CCOC(=O)c1nnc(-c2ccccc2)nc1Sc1ccccc1Cl	-	-	-	-	-	57
c1ccc2c(-c3ccc4nncn4c3)cncc2c1	-	-	.	.	.	78
CCN1CCN(Cc2ccc(NC(=O)c3ccc(C)c(/C=C/c4cnc(Nc5cc(N6CCNCC6)nc(C)n5)cn4)c3)cc2C(F)(F)F)CC1	63!	-	-	-	.	-
CCOc1ccc(N(C)S(=O)(=O)c2cc(-c3cc(C)no3)ccc2CC)cc1	-	-	-	-	.	72
CC1(NC(=O)Nc2cccc(Br)c2)CCS(=O)(=O)C1 (stereo not drawn)	-	-	.	.	.	-
CC(OCC(O)CN(C)Cc1nc2ccccc2c(=O)[nH]1)c1ccc(Cl)cc1 (stereo not drawn)	-	-	-	-	-	-
O=C(CN1CCN(S(=O)(=O)c2ccc(Br)s2)CC1)N1CCCCC1	-	-	.	.	.	-
COc1ccc2c(c1OC)C(=O)N(c1cccc(C)c1)C2	65	-	-	-	-	-
CCCCCCCCCCCCCCCC(O)C[N+](C)(C)CCO (stereo not drawn)	92	-	.	.	.	-
CS(=O)(=O)c1ncc(Cl)c(C(=O)Nc2ccc3ccccc3c2)n1	-	65	79	-	-	82
COc1ccc(CCNC(=O)c2ccc3c(c2)OCCO3)cc1	-	-	-	-	-	-
COC1=C(OC)C(=O)C(CCCCCCCCCCO)=C(C)C1=O	-	50	.	27	-	77
Cc1ccc(S(=O)(=O)N2C[C@H]3C(=O)C[C@@H]4C(=O)N(c5ccccc5)C(=O)[C@@H]4[C@@H]3C[C@H]2c2cccs2)cc1	-	-	.	.	.	-
CC1(C(=O)NS(=O)(=O)c2ccccc2C(F)(F)F)CCN1C(=O)CC1CCCC1 (stereo not drawn)	-	-	.	.	.	-
C=CCc1ccccc1OCC(=O)N/N=C/c1ccc(OC(C)=O)cc1OC(C)=O	50	-	-	-	-	-
COCCn1c(Cc2ccccc2)nnc1SCC(=O)NC1CC1	-	-	-	-	.	-
O=[N+]([O-])c1cccnc1S(=O)(=O)c1ccccc1	-	-	-	-	.	95
COc1ccc(N2C(=O)C(C)(C)C2c2c(O)ccc3ccccc23)cc1 (stereo not drawn)	-	-	-	17	.	-
O=C(C1CC(=O)N(c2ccc3c(c2)OCCO3)C1)N1CCN(c2ccccc2O)CC1 (stereo not drawn)	-	-	-	-	.	-
CCc1ccc(Nc2nnc(SCC(=O)Nc3sccc3C(N)=O)s2)cc1	-	-	-	-	-	-
COc1ccc(/C=N/NC(=O)Nc2cccc3nsnc23)cc1OC	-	-	-	-	-	62
Cc1cc(C)cc(N2C(N)=NC(N)=NC2c2ccccc2F)c1 (stereo not drawn)	70	-	-	-	.	-
CC1=CC(C)(C)NC(=S)N1CCO	-	-	.	.	.	-
CCSc1ccccc1-c1nc(-c2ccncc2)no1	-	-	-	-	.	-
N=c1c2ccccc2nnn1-c1ccc(C(F)(F)F)cc1	-	-	-	-	-	-
Cc1ccc(-n2nc3ccc(N)cc3n2)cc1	-	-	-	-	-	-
COC(=O)c1cc(=O)n(Cc2ccc(F)cc2)c(=Nc2ccccc2)s1	-	-	-	-	-	-
CCSc1nnc(NC(=O)c2nc(S(=O)(=O)Cc3ccc(F)cc3)ncc2Cl)s1	-	-	-	-	.	99
N#Cc1ccc(NC(=O)CSc2cn[nH]n2)cc1	-	-	-	-	.	90
